A short description of test [1]: small molecules captured by biotinylated probe aFSTL3 – biochemical, small-molecule microarray, fluorescence 635/667, stem cell growth factor project, primary screen (AID 1064).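 Note: measures binding of the biotinylated anti-FSTL3 antibody to printed compounds.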 The settings on record: higher = more signal.
Test [2] can be described thus: binders from COS7 lysate, DM2A8 probe, primary screen, torsin A project, cell lysate, small-molecule microarray, fluorescence 635/667 (AID 1065). The following applies: higher = more signal, COS7 lysate expressing mutant human TOR1A.
Test [3] in a line: small molecules captured by biotinylated probe aFGF2 – biochemical, small-molecule microarray, fluorescence 635/667, stem cell growth factor project, primary screen (AID 1067).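 Note: measures binding of biotinylated aFGF2 protein to printed compounds on slides; z-score merges feature fluorescence and signal-to-noise across triplicate slides.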 The settings on record: higher = more signal.
A short description of test [4]: small molecules captured by biotinylated probe aFGF10 – biochemical, small-molecule microarray, fluorescence 635/667, stem cell growth factor project, primary screen (AID 1071).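 Note: score merges 667 nm spot intensity and signal to noise from triplicate slides.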 The settings on record: higher = more signal.
The target in test [5] is Neurogenic locus notch homolog protein 2 (Homo sapiens) (UniProt Q04721). The test can be described thus: small molecules binding Notch2 protein – biochemical, small-molecule microarray, 635 nm fluorescence, stem cell growth factors, primary screen (AID 1073). The settings on record: higher = more signal.
Chain of Neurogenic locus notch homolog protein 2 (Homo sapiens) (Q04721 whole entry, looked up, canonical isoform): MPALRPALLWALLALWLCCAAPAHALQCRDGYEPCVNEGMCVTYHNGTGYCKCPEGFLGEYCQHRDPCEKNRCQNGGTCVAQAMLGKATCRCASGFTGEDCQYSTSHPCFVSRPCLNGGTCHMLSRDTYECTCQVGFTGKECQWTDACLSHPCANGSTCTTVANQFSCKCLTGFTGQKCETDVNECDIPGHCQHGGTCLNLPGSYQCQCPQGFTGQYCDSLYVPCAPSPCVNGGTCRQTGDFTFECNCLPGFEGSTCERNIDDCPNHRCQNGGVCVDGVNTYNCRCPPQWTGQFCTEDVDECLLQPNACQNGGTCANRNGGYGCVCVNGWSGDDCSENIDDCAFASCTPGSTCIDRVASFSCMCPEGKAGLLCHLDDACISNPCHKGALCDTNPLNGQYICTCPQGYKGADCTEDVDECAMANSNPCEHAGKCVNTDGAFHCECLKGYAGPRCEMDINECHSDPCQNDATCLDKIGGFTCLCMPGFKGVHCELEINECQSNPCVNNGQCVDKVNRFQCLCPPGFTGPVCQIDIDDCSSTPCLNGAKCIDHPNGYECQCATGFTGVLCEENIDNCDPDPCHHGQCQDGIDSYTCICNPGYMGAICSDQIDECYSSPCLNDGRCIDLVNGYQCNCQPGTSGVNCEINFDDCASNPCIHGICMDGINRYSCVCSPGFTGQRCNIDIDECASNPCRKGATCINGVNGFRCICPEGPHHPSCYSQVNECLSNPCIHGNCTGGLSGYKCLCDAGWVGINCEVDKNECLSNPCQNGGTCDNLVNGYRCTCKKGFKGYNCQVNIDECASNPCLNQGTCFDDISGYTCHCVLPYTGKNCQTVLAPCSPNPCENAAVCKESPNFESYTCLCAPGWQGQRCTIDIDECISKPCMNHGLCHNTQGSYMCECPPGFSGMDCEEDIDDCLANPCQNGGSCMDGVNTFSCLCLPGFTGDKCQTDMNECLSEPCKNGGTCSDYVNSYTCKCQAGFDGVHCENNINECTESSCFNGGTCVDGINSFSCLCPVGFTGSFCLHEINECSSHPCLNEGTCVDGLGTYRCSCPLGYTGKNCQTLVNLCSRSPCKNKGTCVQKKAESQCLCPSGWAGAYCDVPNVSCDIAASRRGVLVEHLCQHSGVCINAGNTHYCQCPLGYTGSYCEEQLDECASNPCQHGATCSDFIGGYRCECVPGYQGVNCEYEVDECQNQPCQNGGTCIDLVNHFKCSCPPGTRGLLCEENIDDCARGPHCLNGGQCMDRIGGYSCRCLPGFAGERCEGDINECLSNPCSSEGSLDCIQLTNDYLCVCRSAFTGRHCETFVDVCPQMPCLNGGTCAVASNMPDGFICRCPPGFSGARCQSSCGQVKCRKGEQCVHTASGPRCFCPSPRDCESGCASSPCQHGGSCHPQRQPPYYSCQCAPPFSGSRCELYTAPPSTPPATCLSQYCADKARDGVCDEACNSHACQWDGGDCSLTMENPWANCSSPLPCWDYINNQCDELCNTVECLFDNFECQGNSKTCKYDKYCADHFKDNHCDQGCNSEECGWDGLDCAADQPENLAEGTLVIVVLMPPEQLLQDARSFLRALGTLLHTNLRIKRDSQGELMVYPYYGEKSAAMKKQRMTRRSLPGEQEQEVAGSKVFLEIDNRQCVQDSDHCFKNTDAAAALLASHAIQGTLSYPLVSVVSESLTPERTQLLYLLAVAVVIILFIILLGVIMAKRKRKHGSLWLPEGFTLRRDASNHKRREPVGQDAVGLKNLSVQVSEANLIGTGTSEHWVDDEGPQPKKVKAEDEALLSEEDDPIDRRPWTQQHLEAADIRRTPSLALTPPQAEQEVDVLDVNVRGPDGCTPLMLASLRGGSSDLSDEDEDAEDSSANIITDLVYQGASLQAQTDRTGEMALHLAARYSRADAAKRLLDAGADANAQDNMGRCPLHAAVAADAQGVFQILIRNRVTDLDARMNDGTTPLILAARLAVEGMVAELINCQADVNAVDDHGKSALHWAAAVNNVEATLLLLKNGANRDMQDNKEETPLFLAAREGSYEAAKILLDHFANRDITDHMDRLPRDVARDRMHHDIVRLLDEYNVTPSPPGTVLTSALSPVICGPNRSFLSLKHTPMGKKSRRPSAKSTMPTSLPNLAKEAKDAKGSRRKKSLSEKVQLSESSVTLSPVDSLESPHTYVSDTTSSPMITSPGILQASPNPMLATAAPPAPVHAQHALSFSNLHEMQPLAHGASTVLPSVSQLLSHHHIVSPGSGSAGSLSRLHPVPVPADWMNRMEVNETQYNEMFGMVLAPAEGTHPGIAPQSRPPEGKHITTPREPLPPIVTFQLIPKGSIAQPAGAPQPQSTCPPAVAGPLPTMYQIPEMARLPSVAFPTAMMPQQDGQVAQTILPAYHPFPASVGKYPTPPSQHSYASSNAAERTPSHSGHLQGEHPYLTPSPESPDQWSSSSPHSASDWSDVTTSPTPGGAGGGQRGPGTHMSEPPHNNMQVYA
Test [6] deals with Pro-neuregulin-1, membrane-bound isoform (Homo sapiens) (UniProt Q02297). The test can be described thus: small molecules binding neuregulin-1 protein – biochemical, small-molecule microarray, fluorescence 635/667, psychiatric disease protein project, primary screen (AID 1075).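 Note: score combines 667 nm spot fluorescence with signal to noise.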 The following applies: NRG1 binding, 635 nm fluorescence, higher = more signal.
Chain of Pro-neuregulin-1, membrane-bound isoform (Homo sapiens) (Q02297 whole entry, looked up, the tested form may be a part, canonical isoform): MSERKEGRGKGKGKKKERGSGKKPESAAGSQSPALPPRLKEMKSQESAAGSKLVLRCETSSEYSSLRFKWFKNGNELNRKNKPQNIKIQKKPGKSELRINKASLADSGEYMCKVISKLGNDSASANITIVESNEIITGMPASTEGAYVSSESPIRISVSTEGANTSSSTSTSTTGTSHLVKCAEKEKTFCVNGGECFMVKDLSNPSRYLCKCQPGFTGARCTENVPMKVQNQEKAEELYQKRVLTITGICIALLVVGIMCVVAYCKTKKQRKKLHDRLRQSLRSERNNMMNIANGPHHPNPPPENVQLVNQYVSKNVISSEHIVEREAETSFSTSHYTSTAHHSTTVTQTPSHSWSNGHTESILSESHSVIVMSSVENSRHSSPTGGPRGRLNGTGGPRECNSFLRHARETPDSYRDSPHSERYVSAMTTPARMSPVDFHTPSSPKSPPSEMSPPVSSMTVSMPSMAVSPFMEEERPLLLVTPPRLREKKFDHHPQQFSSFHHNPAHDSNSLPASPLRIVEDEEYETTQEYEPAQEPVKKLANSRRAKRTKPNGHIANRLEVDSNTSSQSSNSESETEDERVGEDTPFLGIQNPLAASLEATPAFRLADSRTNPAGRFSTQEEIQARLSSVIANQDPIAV
The test system of test [7] is Neuregulin-1 EGF-like domain. The test can be described thus: small molecules binding NRG1 EGF domain – biochemical, small-molecule microarray, 635 nm fluorescence, primary screen (AID 1081).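 Note: binding of the protein to compounds printed on small-molecule microarray slides.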 The settings on record: higher = more signal.
Test [8] in a line: FRG1 expression reporter modulators in myotubes – cell-based, C2C12 myotubes, firefly/Renilla luciferase, luminescence, FRG1 inhibition for FSHD, primary screen (AID 1084). The following applies: FRG1 promoter luciferase, higher = more signal, called active from +8 up or from −8 down.
The nature of test [9]: small molecules captured by biotinylated probe aFST – biochemical, small-molecule microarray, fluorescence 635/667, stem cell growth factor project, primary screen (AID 1086).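 Note: score merges 667 nm fluorescence with signal-to-noise of each printed compound spot.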 The following applies: higher = more signal.
The nature of test [10]: binders of probe aHhip on microarray, primary screen, stem cell growth factor project, biochemical, small-molecule microarray, fluorescence 635/667 (AID 1087).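 Note: score merges spot fluorescence at 667nm with spot signal to noise ratio.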 The settings on record: higher = more signal.

Our source for the composite z-score and z-score values is PubChem BioAssay.

The source made the active and inactive calls.

With `O=C1C[C@@H](O)[C@@H](O)[C@@H]2[C@@H]3C(=O)N(c4cccc(Oc5ccccc5)c4)C(=O)[C@@H]3CC[C@@H]12`, the composite z-score was -0.557 in test [1]; 0.272 in test [2]; -0.0598 in test [3]; 0.516 in [4]; 1.26 in [5]; 0.713 in [6]. In addition, the figures for the composite z-score in test [7], in [9] and in [10] were 1.01, 0.0399 and 0.0659, respectively. For the same compound, in [8], the z-score was -0.211 (inactive).
Consider `CCOC(=O)[C@H](Cc1ccccc1)NC(=O)CCC1CC(OC(=O)NCc2ccc3c(c2)OCO3)CC2(CCCC(COC(=O)NCc3ccccc3)O2)O1` (stereo not given in full), for which the composite z-score in test [1] is -0.0824; in test [2], 0.204; in test [3], -0.0103; in test [4], 0.697; in [5], 0.808; in [6] it was 0.317. The composite z-score was determined as 0.718 in test [7], 0.393 in test [9] and 0.0505 in [10]. The z-score in test [8] is 1.54 (inactive).
Take `CO[C@@H]1COC(=O)[C@@H]2CCCN2C(=O)[C@@H](C)COC(=O)[C@H](COCc2ccccc2)NC(=O)CC=C[C@H]1C`: the composite z-score was -0.451 in test [1]; 0.32 in test [2]; -0.112 in [3]; 0.451 in [4]; 0.433 in test [5]; 0.101 in test [6]. For the same compound, the values for the composite z-score in test [7], in [9] and in test [10] were 0.253, 0.79 and -0.0645, respectively. Moreover, the z-score in test [8] is -0.0485 (inactive).
Consider `O=C1C[C@@H](O)[C@@H](O)[C@@H]2[C@@H]3C(=O)N(c4ccc(F)cc4F)C(=O)[C@@H]3CC[C@@H]12`, for which the composite z-score in test [1] is -0.416; in test [2] it was 0.267; in test [3] it was -0.122; in [4], 0.315; in test [5], 0.627; in test [6] it was 0.0489. In addition, the composite z-score amounted to 0.823 in test [7], 0.153 in [9] and 0.144 in test [10]. Moreover, the z-score in test [8] was 0.25 (inactive).
Regarding `Cc1cc2c(c(=O)o1)[C@H](O)[C@H]1O[C@H]1C2=O`, the composite z-score in test [1] was 0.0331; in test [2] it was 0.357; in [3], -0.175; in test [4], 0.118; in test [5], 0.749; in [6], -0.262. Moreover, the results for the composite z-score in test [7], in test [9] and in test [10] were 0.12, -0.0853 and -0.0994, respectively. The z-score in [8] was -0.924 (inactive).
Turning to `C=CC[C@@H]1C=C[C@H](ON=C(C)CCN2CCc3nc(CC)c(CC)cc3C2)[C@@H](CO)O1`, the composite z-score in test [1] was 0.332; in [2] it was 1.43; in [3], -0.0593; in [4] it was -0.21; in test [5], 0.0383; in test [6], -0.21. The composite z-score in test [7] was 0.987; in [9], 0.553; in test [10], -0.123. The z-score in test [8] was 2.55 (inactive).
Consider `CCN1C(=O)[C@H]2[C@H]3[C@H](O)C=CC(=O)[C@@H]3CC[C@H]2C1=O`, for which the composite z-score in test [1] is -0.456; in test [2], 0.236; in test [3], -0.0744; in test [4], 0.393; in [5], 0.602; in test [6] it was -0.132. In addition, the composite z-score came to 0.226 in [7], 0.243 in test [9] and 0.312 in test [10]. In addition, the z-score in test [8] was 0.669 (inactive).
As to `CN1C(=O)C2C=CC(C(O)c3ccc(Br)cc3)N(N(c3ccccc3)c3ccccc3)C2C1=O` (stereo not given), the composite z-score was 0.519 in [1]; -0.225 in [2]; 0.301 in test [3]; 0.125 in test [4]; 1.09 in test [5]; 0.181 in test [6]. The composite z-score in [7] is 0.985; in test [9] it was 0.576; in [10], -0.0618. Besides, the z-score in test [8] was 0.162 (inactive).
As to `CCOC(=O)C1=CC[C@H]2C(=O)N(CC)C(=O)[C@@H]12`, the composite z-score in test [1] was -0.537; in test [2] it was 0.448; in test [3], -0.0715; in test [4], 0.772; in test [5] it was 0.937; in test [6], 0.98. Further, the composite z-score in [7] was found to be 1.11; in test [9], 0.406; in test [10], 0.176. Also, the z-score in [8] is 0.937 (inactive).
With `O=C1C[C@]2(c3ccc([N+](=O)[O-])cc3)C(=O)N(CCN3CCOCC3)c3cc(CO)ccc3[C@H]2N1CC12CC3CC(CC(C3)C1)C2`, the composite z-score in test [1] was -0.0111; in test [2], -0.624; in test [3] it was -0.103; in test [4], -0.164; in [5] it was -0.35; in [6], 1.38. For the same compound, the composite z-score is -0.273 in test [7], 0.337 in test [9] and 0.312 in [10]. Also, in test [8], the z-score was 0.103 (inactive).
On to `CC(CCN1CCCCc2nc(C)c(C)cc21)=NOC(C)CN1CCCc2nc(C)c(C)cc21` (stereo not given), for which the composite z-score came out at 0.0516 in [1]; 0.471 in [2]; 0.196 in [3]; 0.943 in test [4]; 1.52 in test [5]; 1.35 in [6]. Moreover, the composite z-score in test [7] is 1.06; in test [9] it was 1.24; in test [10] it was 0.82. Further, the z-score in test [8] is 1.28 (inactive).
`COc1ccc(-c2nc3c(c4c2C[C@H](C)OC4)CN(CCC(C)C)CC3)cc1`: the composite z-score in test [1] is -0.256; in test [2], 0.39; in test [3], -0.123; in [4] it was 0.644; in test [5], 1.04; in [6] it was 0.114. Further, the composite z-score in test [7] is 0.917; in test [9], 0.414; in test [10] it was -0.189. In addition, the z-score in [8] was -0.145 (inactive).
Regarding `COc1ccccc1CN1C(=O)c2ccccc2[C@@H](C(=O)NCC(F)(F)F)[C@@H]1c1ccc(CO)cc1`, the composite z-score in test [1] is -0.271; in [2], 0.683; in test [3] it was -0.0829; in [4], 0.0992; in test [5], 0.654; in test [6], 1.17. The composite z-score in test [7] was 1.39; in test [9] it was 0.19; in test [10], -0.0994. Also, the z-score in test [8] was -3 (inactive).
Take `CN1C(=O)C2C(C1=O)C1C=C(CCCO)C2C(c2ccc(CN3CCCC3)cc2)N1C` (stereo not given): the composite z-score in test [1] is 0.192; in test [2], 0.249; in test [3] it was -0.0902; in test [4], -0.302; in [5], -0.291; in test [6], 0.0016. Also, the composite z-score is 0.725 in [7], -0.424 in test [9] and 0.0749 in test [10]. The z-score in [8] was 0.243 (inactive).
On to `CC(C)(C)N1C(=O)[C@H]2[C@H]3[C@H](O)[C@H](O)CC(=NOCc4ccccc4)[C@@H]3CC[C@H]2C1=O`, for which the composite z-score was -0.0757 in [1]; 0.581 in [2]; -0.0963 in test [3]; 0.805 in test [4]; 1.49 in test [5]; 0.583 in test [6]. Moreover, the composite z-score in test [7] is 1.13; in [9] it was 0.503; in test [10], -0.15. Also, the z-score in test [8] is -1.4 (inactive).
Turning to `CC(=O)O[C@H]1C2=C(C(=O)[C@@H]3O[C@@H]31)[C@H]1C(C)O[C@@H]2[C@@]23C(=O)[C@@H]4O[C@@H]4[C@@H](O)C2=CO[C@H](C)[C@@H]13` (stereo not given in full), the composite z-score in [1] is -0.295; in test [2], 0.16; in test [3], -0.0314; in test [4] it was 0.226; in test [5], 0.166; in test [6], -0.274. Further, the composite z-score in [7] is 0.377; in test [9], -0.0354; in test [10], -0.0645. The z-score in [8] was -1.07 (inactive).
`C[C@@H](c1ccccc1)N1C(=O)[C@H]2[C@H]3[C@H](O)[C@H](O)CC(=NNC(=O)OCc4ccccc4)[C@H]3CC[C@H]2C1=O`: the composite z-score in test [1] was 0.512; in test [2], 0.16; in [3] it was -0.129; in test [4], 0.201; in [5], 0.382; in test [6] it was -0.207. Also, the composite z-score in test [7] is -0.451; in test [9], 0.366; in [10], -0.236. Besides, the z-score in [8] was 0.0168 (inactive).
